The panel holds about 79,000 compounds, 15% with a hit somewhere; the sample as a whole holds those more often. Calls of active or inactive are those of the source. No stated cut-off is given here; in the data, active means growth inhibition above about 70%; inactive means the rest.
How the values were obtained:
[1] = NCI Yeast Anticancer Drug Screen. Data for the wt1 strain (AID 149);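 further: 0% = growth of vehicle-treated wt1 cultures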; conditions: S. cerevisiae wt1 strain (SPY 50644) growth inhibition, stronger effect = higher value
In short: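 Yeast wt1 strain exposed to compounds; growth inhibition measured relative to vehicle-treated controls.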

[2] = NCI Yeast Anticancer Drug Screen. Data for the rad50EPP+ strain (AID 151);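 further: 0% = growth of vehicle-treated control cultures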; conditions: S. cerevisiae rad50 mutant strain, stronger effect = higher value
In short: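 Yeast strain carrying rad50 alteration (rad50EPP+) exposed to compounds; growth inhibition measured relative to vehicle-treated controls.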

[3] = NCI Yeast Anticancer Drug Screen. Data for the mgt1 strain (AID 153); conditions: S. cerevisiae mgt1 mutant growth inhibition, stronger effect = higher value
In short: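 Yeast mgt1 strain (DNA repair/cell-cycle alteration panel) exposed to compounds; growth inhibition measured relative to vehicle-treated controls.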

[4] = NCI Yeast Anticancer Drug Screen. Data for the rad50 strain (AID 155);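 further: 0% = growth of vehicle-only cultures of the same strain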; conditions: S. cerevisiae rad50 strain growth inhibition, stronger effect = higher value
In short: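 Yeast carrying a defined DNA repair defect were exposed to test compounds, and growth was compared with vehicle-treated controls to give percent inhibition.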

[5] = NCI Yeast Anticancer Drug Screen. Data for the mec2-1 strain (AID 157); conditions: S. cerevisiae mec2-1 strain, stronger effect = higher value
In short: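 mec2-1 yeast strain, carrying an alteration in DNA damage repair or cell cycle control, was exposed to compounds; growth inhibition was measured relative to vehicle-treated controls.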

[6] = NCI Yeast Anticancer Drug Screen. Data for the rad14 strain (AID 159);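 further: 0% = growth of vehicle-treated control cultures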; conditions: S. cerevisiae rad14 strain growth inhibition, stronger effect = higher value
In short: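 Yeast cells carrying a defined DNA-repair defect were exposed to compounds, and growth inhibition was calculated relative to vehicle-treated control cultures.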

[7] = NCI Yeast Anticancer Drug Screen. Data for the sgs1 mgt1 strain (AID 161);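 further: 0% = growth of cultures given vehicle only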; conditions: S. cerevisiae sgs1 mgt1 strain, stronger effect = higher value
In short: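 This yeast growth screen uses a strain with defined DNA-repair lesions; compound-treated growth is compared with vehicle-treated growth.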

[8] = NCI Yeast Anticancer Drug Screen. Data for the CLN2oe strain (AID 163);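 further: 0% = growth of vehicle-only control cultures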; conditions: S. cerevisiae CLN2oe strain, stronger effect = higher value
In short: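 Yeast cells carrying a defined cell-cycle control alteration were exposed to test compounds. Growth inhibition was scored against vehicle-treated control cultures.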

[9] = NCI Yeast Anticancer Drug Screen. Data for the cln2 rad14 strain (AID 165);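 further: 0% = growth equal to vehicle treated cultures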; conditions: S. cerevisiae cln2 rad14 strain, stronger effect = higher value
In short: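 Yeast carrying cln2 and rad14 alterations (cell cycle control and DNA damage repair) were exposed to compounds. Growth inhibition was measured against vehicle-treated controls.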

[10] = NCI Yeast Anticancer Drug Screen. Data for the bub3 strain (AID 167); conditions: S. cerevisiae bub3 mutant strain, stronger effect = higher value
In short: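 Compounds were applied to a genetically altered yeast strain carrying a cell-cycle control defect. Growth inhibition was scored against vehicle-treated controls.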

[11] = NCI Yeast Anticancer Drug Screen. Data for the wt2 strain (AID 169);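 further: 0% = growth of vehicle-treated yeast cultures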; conditions: S. cerevisiae wt2 strain growth inhibition, stronger effect = higher value
In short: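 Yeast cells were exposed to test compounds, and growth inhibition was measured relative to vehicle-treated controls.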

[12] = NCI Yeast Anticancer Drug Screen. Data for the mlh1 strain (AID 171);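 further: 0% = growth of vehicle-treated control cultures of the same strain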; conditions: S. cerevisiae mlh1 strain growth inhibition, stronger effect = higher value
In short: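 Yeast carrying a defined genetic alteration in DNA damage repair or cell cycle control were exposed to test compounds. Growth inhibition was measured relative to vehicle-treated controls.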

[13] = NCI Yeast Anticancer Drug Screen. Data for the sgs1 strain (AID 173);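 further: 0% = growth of vehicle-only control cultures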; conditions: S. cerevisiae sgs1 mutant, stronger effect = higher value
In short: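 Yeast mutant strains carrying defined defects in DNA damage repair or cell cycle control were exposed to test compounds. Growth inhibition was scored against vehicle-treated controls.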

[14] = NCI Yeast Anticancer Drug Screen. Data for the mlh1 rad18 strain (AID 175); conditions: S. cerevisiae mlh1 rad18 strain growth inhibition, stronger effect = higher value
In short: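 Growth inhibition of the yeast strain was measured after compound exposure and expressed relative to vehicle-treated controls. The strain carries defined defects in DNA damage repair.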

[15] = NCI Yeast Anticancer Drug Screen. Data for the rad18 strain (AID 177); conditions: S. cerevisiae rad18 mutant growth inhibition, stronger effect = higher value
In short: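 Yeast carrying a defined DNA damage repair alteration were exposed to compounds. Growth inhibition was expressed relative to vehicle-treated controls.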

[16] = at 5.0 µM (retest, dose inferred, filed as 0.5)
[17] = at 50.0 µM (retest, dose inferred, filed as 5.0)

Measured: growth inhibition

[N-]=[N+]=NC1CC(n2ccc(=O)[nH]c2=O)OC1COC(c1ccccc1)(c1ccccc1)c1ccccc1 (stereo not drawn)
active: [1]; at 33.0 µM 89% | [1]; at 100.0 µM 91% | [3]; at 33.0 µM 76% | [3]; at 100.0 µM 80% | [4]; [16] 76% | [4]; at 33.0 µM 93% | [4]; [17] 82% | [4]; at 100.0 µM 83% | [5]; at 33.0 µM 86% | [5]; [17] 79% | [5]; at 50.0 µM 89.7% | [5]; at 100.0 µM 85% | [6]; at 33.0 µM 77% | [6]; at 100.0 µM 81% | [7]; [17] 80% | [8]; at 33.0 µM 89% | [8]; at 100.0 µM 80% | [9]; [17] 81% | [9]; at 50.0 µM 88.9% | [10]; at 33.0 µM 85% | [10]; [17] 76% | [10]; at 50.0 µM 89.8% | [10]; at 100.0 µM 83% | [11]; at 33.0 µM 81% | [11]; at 100.0 µM 80% | [12]; at 33.0 µM 71% | [12]; at 100.0 µM 77% | [13]; at 33.0 µM 84% | [13]; at 100.0 µM 86% | [14]; [16] 74% | [14]; [17] 86% | [15]; at 33.0 µM 94% | [15]; at 100.0 µM 87%
inactive: [1]; at 1.2 µM 1% | [1]; at 3.7 µM 4% | [1]; at 11.0 µM 11% | [2]; at 1.2 µM 1% | [2]; at 3.7 µM 0% | [2]; at 11.0 µM 0% | [2]; at 33.0 µM -2% | [2]; at 100.0 µM -7% | [3]; at 1.2 µM 0% | [3]; at 3.7 µM 3% | [3]; at 11.0 µM 16% | [4]; at 1.2 µM 1% | [4]; at 3.7 µM 3% | [4]; at 11.0 µM 48% | [4]; at 50.0 µM 41.8% | [5]; at 1.2 µM -3% | [5]; at 3.7 µM -1% | [5]; [16] 18% | [5]; at 11.0 µM 27% | [6]; at 1.2 µM 2% | [6]; at 3.7 µM 5% | [6]; at 11.0 µM 18% | [7]; [16] 15% | [7]; at 50.0 µM 50.5% | [8]; at 1.2 µM -4% | [8]; at 3.7 µM -4% | [8]; at 11.0 µM 26% | [9]; [16] 33% | [10]; at 1.2 µM 0% | [10]; at 3.7 µM -2% | [10]; [16] 8% | [10]; at 11.0 µM 15% | [11]; at 1.2 µM 0% | [11]; at 3.7 µM -1% | [11]; at 11.0 µM 23% | [12]; at 1.2 µM 0% | [12]; at 3.7 µM 2% | [12]; at 11.0 µM 25% | [13]; at 1.2 µM 0% | [13]; at 3.7 µM 2% | [13]; at 11.0 µM 17% | [14]; at 50.0 µM 50.6% | [15]; at 1.2 µM 3% | [15]; at 3.7 µM 13% | [15]; at 11.0 µM 52%

O=C1C(C(O)(C(F)(F)F)C(F)(F)F)CCC1C(O)(C(F)(F)F)C(F)(F)F (stereo not drawn)
active: [9]; [16] 83%
inactive: [1]; at 1.2 µM 3% | [1]; at 3.7 µM 6% | [1]; at 11.0 µM 8% | [1]; at 33.0 µM 19% | [1]; at 100.0 µM 33% | [2]; at 1.2 µM -3% | [2]; at 3.7 µM -2% | [2]; at 11.0 µM 3% | [2]; at 33.0 µM 18% | [2]; at 100.0 µM 10% | [3]; at 1.2 µM 1% | [3]; at 3.7 µM 2% | [3]; at 11.0 µM 8% | [3]; at 33.0 µM 9% | [3]; at 100.0 µM 34% | [4]; at 1.2 µM -4% | [4]; at 3.7 µM -14% | [4]; [16] 2% | [4]; at 11.0 µM -22% | [4]; at 33.0 µM 3% | [4]; [17] 33% | [4]; at 50.0 µM 22.3% | [4]; at 100.0 µM 30% | [5]; at 1.2 µM 7% | [5]; at 3.7 µM 8% | [5]; [16] 9% | [5]; at 11.0 µM 10% | [5]; at 33.0 µM 20% | [5]; [17] 26% | [5]; at 50.0 µM 42.6% | [5]; at 100.0 µM 32% | [6]; at 1.2 µM 4% | [6]; at 3.7 µM 6% | [6]; at 11.0 µM 14% | [6]; at 33.0 µM 28% | [6]; at 100.0 µM 49% | [7]; [16] 4% | [7]; [17] 54% | [7]; at 50.0 µM 67.3% | [8]; at 1.2 µM 5% | [8]; at 3.7 µM 2% | [8]; at 11.0 µM 8% | [8]; at 33.0 µM 27% | [8]; at 100.0 µM 42% | [9]; [17] 46% | [9]; at 50.0 µM 14.2% | [10]; at 1.2 µM -1% | [10]; at 3.7 µM 0% | [10]; [16] -12% | [10]; at 11.0 µM 0% | [10]; at 33.0 µM 11% | [10]; [17] 32% | [10]; at 50.0 µM 28.4% | [10]; at 100.0 µM 24% | [11]; at 1.2 µM 1% | [11]; at 3.7 µM 4% | [11]; at 11.0 µM 8% | [11]; at 33.0 µM 23% | [11]; at 100.0 µM 39%
